# High-throughput results: PubChem, The Scripps Research Institute Molecular Screening Center
# This is a sample that favours compounds with a hit; in the whole collection about 3.5% have one here.
# MITF primary: inhibitors of human MITF; AlphaScreen MITF homodimerization, bead proximity signal; inhibition, % at 2.6 µM; 650,000 compounds, 0.91% hits; AID 1259374; in the data active = inhibition above about 50%;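 also: 0% = vehicle wells with protein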
# FBW7 act: human FBW7 E3 ligase activation, primary screen | Q969H0 | AlphaScreen FBW7–phospho-cyclin E peptide binding, activator screen | normalized activity (activation), % at 26.1 µM | 650,000 compounds, 0.13% hits | AID 1259310; in the data active = normalized activity above about 1.9%;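 also: purified mutant Fbw7 with reduced substrate affinity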
# Target sequence (Q969H0 whole entry, looked up): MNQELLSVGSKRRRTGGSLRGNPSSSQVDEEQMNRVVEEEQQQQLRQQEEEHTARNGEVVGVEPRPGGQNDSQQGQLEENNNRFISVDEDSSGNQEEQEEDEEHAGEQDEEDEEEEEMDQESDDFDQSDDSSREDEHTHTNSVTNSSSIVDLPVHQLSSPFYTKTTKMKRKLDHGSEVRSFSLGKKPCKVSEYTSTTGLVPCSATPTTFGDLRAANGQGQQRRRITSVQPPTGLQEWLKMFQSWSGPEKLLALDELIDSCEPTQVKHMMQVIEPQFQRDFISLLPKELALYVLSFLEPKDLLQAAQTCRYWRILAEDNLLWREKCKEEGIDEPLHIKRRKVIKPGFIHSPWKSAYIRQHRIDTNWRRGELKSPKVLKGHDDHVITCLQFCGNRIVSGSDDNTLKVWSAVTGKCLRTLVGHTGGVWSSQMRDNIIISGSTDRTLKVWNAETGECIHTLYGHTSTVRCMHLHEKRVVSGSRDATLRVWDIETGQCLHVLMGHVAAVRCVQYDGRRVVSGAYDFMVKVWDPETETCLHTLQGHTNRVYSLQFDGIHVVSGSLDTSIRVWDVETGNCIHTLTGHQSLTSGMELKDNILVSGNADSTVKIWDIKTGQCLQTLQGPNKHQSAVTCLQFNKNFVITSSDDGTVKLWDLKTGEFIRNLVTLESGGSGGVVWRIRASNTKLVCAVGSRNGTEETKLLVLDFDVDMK
# TEAD-YAP block: TEAD-YAP interaction inhibition; HEK-TIYL cells, TEAD-Gal4/YAP UAS-luciferase luminescence; inhibition, % at 9.12 µM; 640,000 compounds, 1.4% hits; AID 1259422; in the data active = inhibition above about 32%;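 also: 0% = median of test compound wells and 100% = reference inhibitor wells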
# GPR151 ag: human GPR151 activation. AID 1508602. Q8TDV0. PathHunter beta-arrestin GPR151 cells, luminescence. 650,000 compounds, 1% hits. activation, % at 11.2 µM; in the data active = activation above about 4.9%;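 also: 0% = median of compound wells and 100% = cells with positive control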
# The depositor's hits bear a star.
SMILES,MITF primary,FBW7 act,TEAD-YAP block,GPR151 ag
COc1ccc(/C=C/c2ccc3cccc(OC(C)=O)c3n2)cc1OC(C)=O,17,0,75*,-4
COc1ccc(/C=C/c2nc3ccccc3s2)cc1S(=O)(=O)N1CCOCC1,6,0,-9,0
CCCCC(=O)NC(c1ccccc1OC)c1cc([N+](=O)[O-])c2cccnc2c1O (stereo not drawn),51*,0,28,-1
Oc1ccc(-c2cnn3ccc(Nc4ccc(F)c(Cl)c4)nc23)cc1,12,0,6,1
CC(C)n1cnc2c(NC3CC3)nc(Nc3ccccn3)nc21,3,0,25,0
OC1CCC(Nc2nccc(NCc3cccc(C(F)(F)F)c3)n2)CC1 (stereo not drawn),4,0,48*,1
CN1CCN(c2ccc(-c3nc(NCCN4CCOCC4)c4ncn(-c5ccsc5)c4n3)cc2)CC1,-2,0,9,2
Cc1ccc2cc3c(nc2c1)OCC(=O)N(Cc1ccco1)C3,15,0,-21,-1
CC1(C)C(=O)Nc2ccccc2N1C(=O)COC(=O)CCc1nc2ccccc2c(=O)[nH]1,6,0,6,0
Cc1ccc(S(=O)(=O)Nc2ccccc2C(=O)Nc2ccc(-c3nc4ccc(C)cc4s3)cc2)cc1,5,1,-3,-1
COc1ccccc1C(=O)Nc1cccc(N2CCC(NCC3CCOCC3)CC2)c1,6,0,6,-1
COc1cc(NC(=O)c2cccc(-c3cccc(C(C)=O)c3)n2)cc(OC)c1OC,-3,0,36*,2
Cc1ccc(-c2csc(NC(=O)c3ccc(S(=O)(=O)N4CCc5ccccc5C4)cc3)n2)o1,-10,0,45*,2
COc1ccc(C(=O)Nn2c(SCC(=O)N3CCC(C)CC3)nc3ccccc3c2=O)cc1,7,0,82*,1
CCOc1cc(C(NC(=O)CC)c2cc([N+](=O)[O-])c3cccnc3c2O)ccc1O (stereo not drawn),54*,0,-6,0
COc1cc(/C=N/NC(=O)c2cc(Br)ccc2OC(C)C)ccc1O,17,1,14,3
Cc1cc(C)c(C(=O)Nc2ccc3c(c2)OCCO3)c(C)c1,-3,0,-8,0
O=c1cc(-c2ccccc2)[nH]c2ccccc12,-4,0,46*,1
COc1ccc(/C=C/C(=O)Nc2cc([N+](=O)[O-])ccc2F)cc1OC,8,0,3,0
O=C(O)CC(c1ccncc1)c1c[nH]c2ccccc12 (stereo not drawn),4,-1,-5,2
COC(=O)c1ccc(Cl)cc1NC(=O)c1cc(OC)ccc1Br,-3,0,37*,-1
CC(=O)N(Cc1ccco1)c1nc2ccc(F)cc2s1,2,0,6,0
Cc1ccc2nc(N(CCCn3ccnc3)C(=O)c3ccc(F)cc3)sc2c1,4,0,-2,0
Cc1cnc(Nc2nc3ccccc3n2C)nc1NCc1ccccc1,10,1,42*,0
Oc1ccc(CCNc2nc(Nc3ccccn3)nc3c2ncn3-c2ccsc2)cc1,12,0,46*,-1
SMILES,MITF primary,FBW7 act,TEAD-YAP block,GPR151 ag
CC(C)(C)c1cc(C(=O)CSc2nncn2-c2ccccc2)cc(C(C)(C)C)c1O,3,0,7,-1
O=C(/C=C/c1ccc(F)cc1)N1CCc2ccccc21,-2,0,56*,-4
Oc1ccc(C2=Nn3c(nnc3-c3ccccc3O)SC2)cc1O,22,0,41*,3
Cc1ccc(S(=O)(=O)Nc2nc(O)c(C3=c4cc([N+](=O)[O-])ccc4=NC3=O)s2)cc1,11,0,-2,2
O=C(Nc1ccc2c(c1)OCO2)c1ccc2nc(Oc3ccccc3)sc2c1,-5,0,-25,3
O=C(c1ccccc1[N+](=O)[O-])N1CC2C3C=CC(C3)C2C1 (stereo not drawn),-2,0,5,0
CCOc1ccc(N/C=C/C(=O)c2cccs2)cc1,17,1,37*,0
COc1ccccc1OCC(=O)NCC(c1ccsc1)N1CCCC1 (stereo not drawn),10,0,2,2
O=C(N/N=C/c1ccc(/C=N/NC(=O)c2ccc(O)c(O)c2)cc1)c1ccc(O)c(O)c1,107*,-1,-6,2
CC(=O)c1ccc(NC(=O)CSc2ccc3nnc(-c4ccc(F)cc4)n3n2)cc1,-3,0,8,-1
Fc1cnc(N/N=C/c2ccc(Cl)cc2Cl)nc1N1CCOCC1,-13,-1,-29,-1
O=C(N/N=C/c1ccccc1O)c1n[nH]c2c1CCC2,18,-1,33*,-1
CC(C)n1cnc2c(NC3CCN(Cc4ccccc4)CC3)nc(N3CCCC3CO)nc21 (stereo not drawn),10,0,36*,-1
CC(=O)c1cccc(S(=O)(=O)NCc2ccco2)c1,7,0,-22,0
CCS(=O)(=O)N1CCN(Cc2cc(OC)c(O)c(OC)c2)CC1,37,0,9,1
O=C(C1CCCN(c2ccccn2)C1)N1CCC[C@@H]2CN(Cc3cccs3)CC[C@H]21 (stereo partly drawn),6,0,2,0
CCOC(=O)c1c(NC(=O)/C(C#N)=C/c2cccnc2)sc(C)c1C,14,2.0*,6,0
O=C(O)CSCC(=O)Nc1nc2ccc(Br)cc2s1,-3,0,13,0
COc1ccc(Cl)cc1C(=O)NCc1nc(-c2ccc(C)cc2)no1,-10,0,-1,0
O=C(CSc1nc2ccccc2c(=O)n1NC(=O)c1ccc(F)cc1)NC1CCCCC1,11,1,17,-2
CC1CCc2c(sc(NC(=O)c3cccnc3Cl)c2C#N)C1 (stereo not drawn),6,0,-11,0
COc1ccc(-c2csc3ncnc(NCCO)c23)cc1,-2,1,38*,2
CC(C)NCCCOc1ccc2ccccc2c1Br,-5,0,40*,-1
CCn1c(=O)cc(SCC(=O)NC(C)C)c2ccccc21,2,0,4,0
CCCn1c(-c2ccc(N)cc2)nc2ccccc21,2,0,35*,-8
SMILES,MITF primary,FBW7 act,TEAD-YAP block,GPR151 ag
COc1cc(/C=C2\NC(=O)N(Cc3ccc(Cl)cc3)C2=O)cc(OC)c1O,-12,0,-6,-2
CCOc1ccc(NC(=O)C(=O)NCN(C(=O)CCl)c2ccccc2)cc1,18,0,47*,-1
Cc1ccc(-n2c(-c3ccccc3)c[n+]3c2CCCCC3)cc1,13,0,59*,-1
COc1ccccc1NC(=O)c1cnc(Nc2ccccc2OC)c2ccccc12,-5,1,45*,1
OCCC1CN(Cc2cccn2-c2nccs2)CCN1Cc1cccs1 (stereo not drawn),-23,0,-18,-1
COc1ccc(N2C(=O)CCC(C(=O)N3CCCC3)C2c2ccc(F)cc2)cc1 (stereo not drawn),11,0,-2,0
NC(=O)c1c(NC(=O)c2cccc(Br)c2)sc2c1CCCC2,-20,0,47*,1
CCOC(=O)c1ccc(NC(=O)CSc2nc3c(c(=O)n2Cc2ccccc2)SC(C)C3)cc1 (stereo not drawn),-3,0,2,-1
